Compound activity: PubChem, National Center for Advancing Translational Sciences (NCATS)
A selection: hits, their analogues and other compounds. The true share with any hit is near 0.9%.
RECQ1 inh-1 – blocks DNA unwinding by human RECQ1; P46063; RECQ1 DNA unwinding, red fluorescence kinetic read; Potency, µM (doses to about 57.3 µM), for the others: top-dose activity, negative = inhibition, usual class: inhibitors; 240,000 compounds, 0.54% hits; AID 2549;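 also: plate controls were vehicle for no effect and no enzyme for full effect; nearly all actives have a fitted effect of over 30% in size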
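50 nM RECQ1T1 preincubated 15 min with compound in Tris pH 8.0 buffer with MgCl2, DTT, Tween-20 and 2.5 ug/ml poly(dI-dC); started with 200 nM TAMRA/BHQ-2 forked duplex and 2 mM ATP. Unwinding read as fluorescence (525/598 nm), two reads 2 h apart.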
KAT2A inh – blocks human GCN5L2 histone acetyltransferase; Q92830; GCN5L2 HAT assay, ThioGlo1 CoA-SH fluorescence; Potency, µM (doses to about 58.9 µM), inactives show at the highest dose activity change, negative = inhibition, most hits filed as inhibitors; 390,000 compounds, 0.21% hits; AID 504327
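qHTS, 1536-well. 20nM enzyme, pH 7.5 HEPES/EDTA/Tween-20 buffer; 15 min compound preinc., RT. Start: 75uM H3(1-25), 70uM AcCoA, 50uM ThioGlo1. Read Ex340/Em540 at t=0 (autofluorescence flag) and t=20 min.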
BLM helicase inh – blocks DNA unwinding by human BLM helicase; AID 2528; P54132; recombinant BLM DNA unwinding, fluorescence dequenching; 350,000 compounds, 0.2% hits; Potency, µM (titrated, usually from 56.1 µM), for the others: top-dose activity change, negative = inhibition, actives largely listed as inhibitors;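 also: plate controls were vehicle for no effect and no enzyme for full effect; nearly all actives have a fitted effect of over 35% in size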
TDP1 inh – blocks human tyrosyl-DNA phosphodiesterase 1. 350,000 compounds, 0.28% hits. Q9NUW8. Potency, µM (series often up to 130 µM), inactives show at the highest dose activity change, negative = inhibition, hits mostly inhibitors. recombinant TDP1, AlphaScreen DNA substrate cleavage; also: nearly all actives have a fitted effect of over 40% in size
Target sequence (Q9NUW8 whole entry, looked up): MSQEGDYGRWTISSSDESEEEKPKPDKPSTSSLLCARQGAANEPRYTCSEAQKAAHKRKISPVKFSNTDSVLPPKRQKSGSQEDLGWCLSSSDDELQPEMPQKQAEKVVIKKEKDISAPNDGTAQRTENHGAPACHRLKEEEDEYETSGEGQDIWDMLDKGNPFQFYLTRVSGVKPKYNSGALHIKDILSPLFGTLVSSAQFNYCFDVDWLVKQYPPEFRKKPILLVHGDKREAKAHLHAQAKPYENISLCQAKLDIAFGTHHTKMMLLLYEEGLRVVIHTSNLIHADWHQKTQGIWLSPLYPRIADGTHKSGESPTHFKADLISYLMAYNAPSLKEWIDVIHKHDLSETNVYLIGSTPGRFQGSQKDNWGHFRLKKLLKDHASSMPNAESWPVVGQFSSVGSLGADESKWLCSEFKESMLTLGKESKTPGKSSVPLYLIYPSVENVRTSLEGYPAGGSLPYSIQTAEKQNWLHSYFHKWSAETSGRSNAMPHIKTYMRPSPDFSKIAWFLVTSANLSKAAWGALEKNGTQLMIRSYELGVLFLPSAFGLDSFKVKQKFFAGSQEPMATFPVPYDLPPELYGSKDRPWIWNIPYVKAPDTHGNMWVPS
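E. coli-derived human Tdp1, 1 nM final. Cpd preinc 15 min RT; substrate 15 nM final, 5 min RT; AS bead mix 10 ug/ml final, 10 min RT. Signal loss = tyrosine-FITC cleavage. No-enzyme wells = max signal.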
Lamin A splicing – changes lamin A minigene splicing in HeLa cells | 200,000 compounds, 0.01% hits | Potency, µM (doses to about 46.1 µM), inactives show at the top dose ratio change, negative = inhibition, usual class: inhibitors | HeLa LMNA splicing GFP/RFP minigene ratio, 48 h; active = well fitted inhibition curve with a large enough effect in the signal ratio, with a control signal flat, not every such curve was filed as active; inconclusive = small, poorly fitted or top-dose-only effect, or effect the other way, or a change in a side signal; the % refers to the signal ratio
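Read-out is the ratio of GFP to DsRed2 object intensity, acquired by 488 nm laser-scanning cytometry on HeLa lamin A-EGFP minigene reporter cells. Compound incubation 48 hrs at 37 °C in Opti-MEM with 2% FBS; DMSO 0.5% final.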
APEX1 inh – blocks human APE1 abasic DNA cleavage | recombinant APE1, TAMRA/BHQ-2 abasic DNA cleavage fluorescence | Potency, µM (titrated, usually from 65.8 µM), for the others: at the highest dose activity change, negative = inhibition, most hits filed as inhibitors | 350,000 compounds, 0.35% hits | AID 2517;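 also: plate controls were vehicle for no effect and reference inhibitor for full effect; nearly all actives have a fitted effect of over 55% in size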
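Incision of a quenched TAMRA/BHQ-2 THF abasic-site duplex (50 nM) by 0.75 nM APE1, after 15 min compound preincubation, measured as fluorescence increase over three 60 s reads. Values normalized to buffer, DMSO and NSC13755 control wells.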
RECQ1 inh conf – confirmation of human RECQ1 helicase inhibitors; shares compounds with RECQ1 inh-1; RECQ1 helicase DNA unwinding, fluorescence; Potency, µM (top dose mostly 229 µM), for inactives: at the highest dose activity change, negative = inhibition, usual class: inhibitors; 610 compounds, 28% hits; also: nearly all actives have a fitted effect of over 45% in size
ADP FP counter – counter-screen for RECQ1 inhibitors: ADP displacement. AID 2711. 530 compounds, 27% hits. Potency, µM (titrated, usually from 228 µM), without a hit: at the top dose activity change, negative = inhibition, hits mostly inhibitors. ADP fluorescence polarization displacement counterscreen. shares compounds with RECQ1 inh-1; also: nearly all actives have a fitted effect of over 45% in size
RECQ1 inh-2 – RECQ1 helicase inhibition confirmed, round 2; Potency, µM (top dose mostly 119 µM), for inactives: at the top dose activity, negative = inhibition, most hits filed as inhibitors; recombinant RECQ1 DNA unwinding, red fluorescence; AID 504841; shares compounds with RECQ1 inh-1; 1,100 compounds, 15% hits; also: nearly all actives have a fitted effect of over 50% in size
The depositor's hits bear a star; i = inactive; ? = inconclusive; nt = no result shown; [ ] = another dose, or the depositor's remark. Unless noted, calls follow the shape of the dose curve; as a rule, active = well fitted curve in the direction sought with a large enough effect; inconclusive = small, poorly fitted or top-dose-only effect, or another doubt; inactive = no such curve, though single readings can be large; an effect the other way counts as inactive or inconclusive. Unless noted, % is scaled to controls: 0 for no effect and ±100 for the full control effect; potency is read from the fitted curve at half-maximal effect.

SMILES	RECQ1 inh-1	KAT2A inh	BLM helicase inh	TDP1 inh	Lamin A splicing	APEX1 inh	RECQ1 inh-2	others
CCCCOc1ccc(C(=O)Nc2onc3c2CCCC3)cc1	nt	-16%	-6%	6%	nt	nt	nt
COc1cc(/C=C2/SC(=Nc3ccc(O)cc3)NC2=O)cc(OC)c1O	-29%	-12%	-9%	-1%	-6%[46 µM]	?	nt
Cc1ccc(NS(=O)(=O)c2ccc3c(c2)CCN(C(=O)C(F)(F)F)C3)cc1C	nt	nt	nt	0%	nt	nt	nt
COc1cc(C(=O)Nc2nc3ccc(S(=O)(=O)N4CCOCC4)cc3s2)cc(OC)c1OC	?	-18%	-8%	8%	-26%	11%	32µM*
NS(=O)(=O)c1ccc(CCNC(=O)CSc2nc3ccsc3c(=O)n2CCCCCC(=O)O)cc1	-1%	0%	-8%	5%	nt	13%	nt	RECQ1 inh conf=14%;ADP FP counter=-8%
C/C(C/C(C)=C1/SC(=S)NC1=O)=C1\SC(=S)NC1=O	14µM*	-26%	96%	nt	nt	?	nt	RECQ1 inh conf=?
COc1ccccc1CNC(=O)c1cccc(-c2ccccc2OC)n1	-9%[81.1 µM]	-14%[88.6 µM]	-2%[75.6 µM]	12%	nt	2%	nt
O=C(O)C1NCCN(C(=O)c2ccc3c(ccc4ccccc43)c2)C1C(=O)O (configuration not stated)	-1%	-10%	3%	3%	nt	-3%	nt
C[C@H](c1ccccc1)N1C(=O)[C@H]2[C@@H]3[C@H](O)[C@H](O)CC(=O)[C@H]3CC[C@H]2C1=O	i[11.5 µM]	nt	-2%[12.4 µM]	4%[21 µM]	nt	-5%[12.4 µM]	nt
CC[C@H](C)[C@H](NC(=O)[C@@H]1CCCN1C(=O)[C@H](Cc1cnc[nH]1)NC(=O)[C@@H](NC(=O)[C@H](Cc1ccc(O)cc1)NC(=O)[C@@H](NC(=O)[C@H](CCCN=C(N)N)NC(=O)CNC)C(C)C)[C@@H](C)CC)C(=O)O	-4%	-15%	0%	10%	nt	1%	nt
Cc1c(Cl)cccc1NS(=O)(=O)c1ccc2c(c1)C1C=CCC1C(c1ccc(C(=O)O)cc1)N2 (configuration not stated)	28µM*	?	?	nt	nt	-10%	?
COc1ccc(C(=O)N/N=C/c2ccccc2C(=O)O)cc1OC	-3%	-2%	-3%	2%	nt	1%	nt
CCc1cc(=O)oc2cc(C)c(CN3CCCCC3)c(O)c12	10µM*	-13%	18µM*	nt	-1%	22µM*	-15%	RECQ1 inh conf=?;ADP FP counter=63µM*
O=C(Nc1nnc(C2CC2)s1)C1CC(=O)N(c2ccc3c(c2)OCCO3)C1 (configuration not stated)	28µM*	-26%	-19%	nt	-6%	?	?
O=C(CSc1n[nH]c(-c2ccccc2)n1)c1ccc(O)c(O)c1	20µM*	-7%	-2%	2%	?	?	?
COCCn1cnnc1SCC(=O)Nc1sc2c(c1C#N)CCC2	nt	-4%	nt	0%[56.1 µM]	nt	10%	nt
CCCc1cc(=O)oc2cc(C)c(CN3CCCC3)c(O)c12	13µM*	?	25µM*	nt	0%	?	?
